KAT2A inh: GCN5L2 (KAT2A) acetyltransferase inhibition; Q92830; AID 504327; Potency, µM (top dose mostly 58.9 µM), for the others: top-dose activity change, negative = inhibition, most hits filed as inhibitors; GCN5L2 HAT assay, ThioGlo1 CoA-SH fluorescence; actives 0.21% (n = 390,000); also: potency is read from the fitted curve at half-maximal effect
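Free CoA generated was detected with ThioGlo1 (50uM) fluorescence at Ex340nm/Em540nm, read immediately and after 20 min at room temperature. Enzyme, 20 nM in HEPES pH 7.5 buffer, saw compounds 15 min before adding 75uM H3(1-25) peptide and 70uM acetyl-CoA.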
GLS inh: blocks human kidney-isoform glutaminase activity. Potency, µM (highest dose often 45.5 µM), without a hit: top-dose activity change, negative = inhibition, usual class: inhibitors. AID 624170. actives 0.21% (n = 410,000). GLS enzymatic activity, qHTS titration; also: potency is read from the fitted curve at half-maximal effect
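Enzyme dispensed in phosphate buffer (45 mM, pH 8.2, 0.02% Tween-20), compounds pinned in, then 1 mM L-glutamine solution and the glutamate oxidase–HRP–Amplex Red mix added; fluorescence read immediately and again after 30 min at room temperature.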
VDR inhibitor: inhibitors of human vitamin D receptor | P11473 | VDR-SRC2-3 peptide fluorescence polarization, 2 h | Potency, µM, inactives show max response, negative = inhibition, actives largely listed as inhibitors | actives 0.93% (n = 400,000) | AID 504847; also: potency is read from the fitted curve at half-maximal effect
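Inhibition of the VDR/SRC2-3 peptide interaction is quantified by fluorescence polarization. Compounds (23 nl, pintool) incubate with the reagents for 2 hours at ambient room temperature.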
PLK1 PBD inh: PLK1 (human) polo-box domain binding inhibition. P53350. Plk1 PBD binding of FITC phosphopeptide, fluorescence polarization. Potency, µM, for inactives: max response, negative = inhibition, most hits filed as inhibitors. actives 2.8% (n = 360,000). AID 720504; also: potency is read from the fitted curve at half-maximal effect; series mostly up to about 57 µM; nearly all actives have a fitted effect of over 65% in size
PI4K2A inh: inhibitors of human PI4K2A. actives 0.13% (n = 420,000). activity change, negative = inhibition, % at 76.9 µM. purified PI4K2A, ADP-Glo luminescence, 1 h; hits give low values; in the data active = activity change below about -50%; inconclusive = mostly about -30% to -49%;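 also: -100% = wells without enzyme as full effect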
Target sequence (Q9BTU6 whole entry, looked up): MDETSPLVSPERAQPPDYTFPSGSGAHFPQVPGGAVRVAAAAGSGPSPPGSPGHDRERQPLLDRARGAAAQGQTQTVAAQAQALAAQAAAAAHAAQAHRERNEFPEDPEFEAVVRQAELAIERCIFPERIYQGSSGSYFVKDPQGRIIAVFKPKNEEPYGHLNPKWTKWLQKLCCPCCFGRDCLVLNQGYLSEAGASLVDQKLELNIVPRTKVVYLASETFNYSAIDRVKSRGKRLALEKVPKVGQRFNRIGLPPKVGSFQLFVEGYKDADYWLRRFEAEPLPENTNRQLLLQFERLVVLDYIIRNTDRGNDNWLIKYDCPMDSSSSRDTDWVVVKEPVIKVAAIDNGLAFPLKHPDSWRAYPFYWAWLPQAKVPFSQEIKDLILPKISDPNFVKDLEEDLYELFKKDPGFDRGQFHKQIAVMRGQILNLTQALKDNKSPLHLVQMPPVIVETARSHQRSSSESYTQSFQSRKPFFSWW
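In this quantitative HTS, ADP production by PI4K2A was quantified luminescently after 1 h at ambient temperature; 100 microM adenosine served as plate-quality control.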
Starred values were filed as active, the others as inactive; ? = inconclusive; . = no result shown; [ ] = dose if it differs, or a comment. Most compounds without a hit are left out; they make up all but 3.1% or so of the library. Unless noted, calls follow the shape of the dose curve; as a rule, active = well fitted curve in the direction sought with a large enough effect; inconclusive = small, poorly fitted or top-dose-only effect, or another doubt; inactive = no such curve, though single readings can be large; an effect the other way counts as inactive or inconclusive. Unless noted, % is scaled to controls: 0 for no effect and ±100 for the full control effect.

SMILES	KAT2A inh	GLS inh	VDR inhibitor	PLK1 PBD inh	PI4K2A inh
CCOC(=O)C1=C(C)Nc2nc(=S)[nH]n2C1c1ccc(Cl)cc1 (centres undefined)	-1%	-26%	79µM*	24µM*	-1
O=C(O)C(Cc1ccccc1)N1C(=O)/C(=C/c2cccnc2)SC1=S (centres undefined)	-9%	0%	?	0%	-4
COc1cccc(/C=N/NC(=O)CCn2nnc3ccccc32)c1	-12%	6%	-5%	7.5µM*	0
COc1cccc(C2CC(c3ccccc3OC)n3ncnc3N2)c1 (centres undefined)	-11%	1%	-9%	-4%	-2
CCOC(=O)[C@H]1NN=C(C(=O)OC)[C@@H]1c1ccccc1	-3%	2%	?	38µM*	-5
CC(C)n1c2ccccc2c2nnc(SCC(=O)Nc3ccccc3C(=O)O)nc21	1%	-12%	4%	27µM*	-2
S=C(Nc1cccc(Cl)c1)OCCN1CCCC12CCC(c1ccccc1)CC2 (centres undefined)	.	.	.	.	2
CCN1CCc2nc(N)sc2C1	0%	30%	89µM*	4.2µM*	-2
COc1ccc(C2NC(=O)C(C#N)=C(S)N2c2cccc(C)c2)cc1OC (centres undefined)	-10%	5%	?	?	-2
O=C(Nc1ccccc1Cl)OC1CC2CC1[C@H]1CCCCN1[C@H]2Cc1ccccc1 (some centres undefined)	.	.	.	.	0
CCCc1cc(=O)[nH]c(SCC(=O)N(C)CC(=O)Nc2ccccc2CC)n1	-3%	57%	?	27µM*	-11
O=C(Cn1cnc2c(nc3n2CCCCC3)c1=O)Nc1ccc(F)c(Cl)c1	-21%	2%	-11%	.	3
O=c1[nH]c(/C=C\c2cccc(F)c2)nc(O)c1[N+](=O)[O-]	-1%	1%	40µM*	0%	-17
COc1cc(NS(=O)(=O)c2ccc(NC(=S)NC(=O)c3sc4ccccc4c3Cl)cc2)ncn1	1%	-1%	?	15µM*	-1
O=c1[nH][nH]c2c1[C@H](c1ccc(Cl)cc1)O[C@H](C1CC1)C2	.	23%	.	12µM*	-9
Cc1ccn2c(NCc3ccccc3)c(-c3cccs3)nc2c1	-20%	9%	2%	-7%	-3
COc1ccc(-c2noc(C3CCCN(C(=O)NC4CCC(C)CC4)C3)n2)cc1 (centres undefined)	.	.	.	.	-3
O=C(Nc1cc(S(=O)(=O)N2CCOCC2)ccc1N1CCCC1)c1ccccc1F	.	-2%	.	3%	2
CCN(CC)c1ccc(C(=S)NC2CCCCC2)cc1	3%	19%	?	24µM*	0
CC(=O)N1CCc2c1cccc2S(=O)(=O)NC(CC(C)C)C(=O)Nc1ccc(Cl)c(Cl)c1 (centres undefined)	.	.	.	.	-3
COc1ccc(-c2nc(CN3CCCC(C(=O)NC4CCCC4)C3)c(C)o2)cc1 (centres undefined)	-12%	3%	2%	-1%	0
Nc1nc(Cl)nc2c1ncn2[C@@H]1O[C@H](CO)[C@H](O)C1F (some centres undefined)	-15%	-11%	1%	.	.
CC(=O)c1c(C)[nH]c(C(=O)N2CCCCCC2)c1C	-4%	?	-28%	2.7µM*	-3
COc1ccccc1CCNC(=O)COc1cccc2c1OC(C)(C)C2	-3%	-13%	6%	5%	12
C/C=C/C=C/C(=O)[C@@H]1[C@@H]([C@]2(C)OC(=O)C(C)=C2O)[C@H]2/C(=C(O)/C=C/C=C/C)C(=O)[C@]1(C)C(=O)C2(C)O (some centres undefined)	-10%	10µM*	?	?	-23
SMILES	KAT2A inh	GLS inh	VDR inhibitor	PLK1 PBD inh	PI4K2A inh
Cc1sc2nc(SCc3ccc(C(=O)O)cc3)n(Cc3ccco3)c(=O)c2c1C	-2%	-15%	89µM*	27µM*	-3
Cc1nnc(SCC(=O)c2ccc(Cl)cc2)n(N)c1=O	-6%	-11%	20µM*	6%	2
CN1C/C(=C/c2cccnc2)C(=O)/C(=C/c2cccnc2)C1	4%	4%	45µM*	-13%	-12
C=CCN1[C@@H](C)COc2cccc(N3CCSCC3)c2S1(=O)=O	.	.	.	.	-5
Nc1ccc2nc(-c3cc(Cl)c(N)c(Cl)c3)[nH]c2c1	-14%	19%	?	24µM*	-6
CCN1CCc2c(sc(-n3cccc3)c2C(C)NC(=O)Nc2ccccc2C)C1 (centres undefined)	-6%	?	16%	.	-1
N#Cc1cccc(Cn2ccc3ccc(-c4ccc5ccn(Cc6cccc(C#N)c6)c5c4)cc32)c1	.	.	.	.	0
CCCCNC(=O)C[C@H]1C[C@@]2(C(=O)OC)C(=C[C@H](C3CCCC3)O[C@@H]2C)N(CCc2ccc(OC)c(OC)c2)C1=O	.	.	.	.	0
O=C(N/N=C/c1ccc2cccc(OCc3ccccc3)c2n1)c1ccc(Br)cc1	?	-5%	6%	9%	6
CCOC(=O)C(CN1CCCC1)c1ccccc1 (centres undefined)	-11%	10%	-10%	-9%	-5
O=C(O)CSc1ncnc2nc[nH]c12	-3%	-1%	5%	-5%	5
O=[N+]([O-])/C=C/c1c(OCc2ccccc2)ccc2ccccc12	-5%	.	.	.	.
Cc1c(Cl)cccc1N1CC(C)(C)C1=O	4%	0%	-14%	27µM*	-17
COc1cc(/C=C/C2=NNC(=O)CC2)cc(OC)c1OC	-22%	-9%	-4%	6%	4
CC(=O)Nc1ccc(S(=O)(=O)NCC(=O)N2CCN(S(=O)(=O)c3cccs3)CC2)cc1	-3%	0%	-8%	15µM*	1
CC(C)CNC(=O)c1cccc(NC(=O)C(C)Oc2ccccc2)c1 (centres undefined)	-14%	8%	3%	27µM*	0
CCOC1=C2[C@H](c3ccccc3Cl)N(S(=O)(=O)c3ccc(C)cc3)C[C@H]2C(C#N)(C#N)C(C#N)(C#N)C1	.	?	.	27µM*	-4
O=C(O)c1ccc(-c2ccccc2C(F)(F)F)s1	-13%[88.6 µM]	.	126µM*	.	.
C/C(=N\NC(=O)CSc1nnc(-c2ccccc2)n1-c1ccc(C)cc1)c1ccc(-c2ccccc2)cc1	.	.	.	.	-2
Cc1ccc(CCNC(=O)CS(=O)Cc2nc(-c3ccccc3C)oc2C)cc1 (centres undefined)	2%	-6%	-11%	.	-3
O=C(/C=C/c1ccccc1)c1ccc2c(c1)OCO2	-5%	-3%	?	-8%	-17
O=C(CNc1ccccc1)N/N=C/c1ccc2c(c1)OCO2	-7%	87%	-21%	24µM*	0
O=C(c1ccco1)N1C(=O)c2cccc3cccc1c23	-5%	-20%	-5%	5.3µM*	-3
Cc1c(C(=O)OCC2CCCO2)[nH]c2c1C(=O)CC(c1ccco1)C2 (centres undefined)	?	-2%	-11%	?	-54*
O=C(Cc1cccc(C(F)(F)F)c1)Nc1ccccc1	-7%	3%	-2%	24µM*	3
CCOc1ccc(-n2c(SCC(=O)c3ccccc3Cl)nnc2-c2ccncc2)cc1	.	.	.	.	-2
Cc1ccccc1N=Cc1cccc(O)c1O	-19%	?	14µM*	-18%	-15

Screening results: PubChem BioAssay, National Center for Advancing Translational Sciences (NCATS)
